From PubChem BioAssay
SMN2 splice up: increases expression of the SMN2 splice variant; HEK293 SMN2-luciferase splicing reporter, luminescence, 30-36 h; Potency, µM (series often up to 46.1 µM), for the others: at the top dose activity change, positive = activation, actives largely listed as activators; 210,000 compounds, 2.8% hits; AID 1458; further: % of control where 0% means no effect; nearly all actives have a fitted effect of over 55% in size
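qHTS luciferase splicing reporter: luminescence rises when SMN2 exon 7 is included in transfected HEK293 cells. Compound exposure lasted 30-36 h at 37C, with 4.5 mM final sodium butyrate as control, followed by a ONE-Glo read.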
Rab9 promoter act: Rab9 promoter activation; AID 485297; Huh7 Rab9 promoter-luciferase reporter, luminescence, 24 h; Potency, µM (top dose mostly 9.22 µM), inactives show top-dose activation, negative = inhibition, most hits filed as activators; 320,000 compounds, 2.8% hits; further: % of control where 0% means no effect; nearly all actives have a fitted effect of over 60% in size
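Luminescence read-out: Huh7 cells stably expressing Rab9-luciferase, treated 24 h with compound at 37 °C, then lysed with luciferase reagent for 10 min at ambient before reading.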
NPC1 promoter act: activates the NPC1 promoter; Potency, µM (top dose mostly 9.22 µM), for inactives: at the highest dose activation, hits mostly activators; AID 485313; Huh7 NPC1 promoter luciferase reporter, 24 h; 320,000 compounds, 2.4% hits; further: % of control where 0% means no effect; nearly all actives have a fitted effect of over 60% in size
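In 1536-well qHTS, Huh7 cells harboring an NPC1 promoter–luciferase construct received compound for 24 h; activation was quantified by luminescence following luciferase reagent addition.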
FLuc counter: counter-screen for miR-21 project: firefly luciferase inhibitors or activators; P08659; purified FLuc, Km substrates, luminescence inhibition; Potency, µM (highest dose often 57.5 µM), without a hit: at the highest dose activity change, negative = inhibition, usual class: inhibitors; 360,000 compounds, 6.9% hits; AID 588342;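 further: plate controls were vehicle for no effect and reference inhibitor for full effect; nearly all actives have a fitted effect of over 55% in size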
Target sequence (P08659 whole entry, looked up): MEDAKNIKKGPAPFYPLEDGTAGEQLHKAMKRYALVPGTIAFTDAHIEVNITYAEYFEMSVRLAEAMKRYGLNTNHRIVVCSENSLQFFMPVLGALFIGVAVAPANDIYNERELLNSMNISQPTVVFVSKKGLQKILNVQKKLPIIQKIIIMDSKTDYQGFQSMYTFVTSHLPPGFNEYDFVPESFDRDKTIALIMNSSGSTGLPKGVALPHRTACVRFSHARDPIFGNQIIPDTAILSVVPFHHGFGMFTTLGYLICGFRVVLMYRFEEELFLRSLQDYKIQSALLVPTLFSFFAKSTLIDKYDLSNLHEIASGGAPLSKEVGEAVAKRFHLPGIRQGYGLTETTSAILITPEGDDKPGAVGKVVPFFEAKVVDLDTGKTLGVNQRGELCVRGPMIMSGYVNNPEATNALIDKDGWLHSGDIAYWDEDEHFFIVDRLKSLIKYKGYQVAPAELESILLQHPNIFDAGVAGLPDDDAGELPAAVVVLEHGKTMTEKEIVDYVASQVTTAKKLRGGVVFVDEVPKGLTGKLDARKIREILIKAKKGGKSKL
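Purified P. pyralis luciferase (10nM final) with 10uM D-luciferin and 10uM ATP (Km levels) in 50mM Tris acetate pH 7.5, 10mM Mg acetate, 0.01% Tween-20, 0.05% BSA; qHTS 6-point titration, ~60 µM downward; luminescence read.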
ELG1 repair inh: inhibitors of ELG1-dependent DNA repair in HEK293T cells | HEK293T ELG1-luciferase reporter, luminescence, 16 h; DNA damage induced by 5-fluorouridine | Potency, µM (top dose mostly 46.1 µM), without a hit: top-dose activity change, negative = inhibition, usual class: inhibitors | 330,000 compounds, 2.3% hits | AID 504467; further: on the % scale 0 is the no-effect control and ±100 the full control effect; nearly all actives have a fitted effect of over 55% in size
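Cells (2,000 per well) received 5-fluorouridine plus test compound or DMSO and were incubated 16 hr at 37 °C, 5% CO2. Luciferase activity was read by luminescence 30 min after ONE-Glo addition; signal suppression marked inhibition of damage-induced ELG1 function.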
ELG1 genotoxic: genotoxicity induction in ELG1-luciferase HEK293T cells. Potency, µM (series often up to 46 µM), for inactives: at the highest dose activity change, positive = activation, most hits filed as activators. AID 504466. HEK293T ELG1-luciferase reporter, luminescence, 16 h. 330,000 compounds, 1.3% hits; further: % of control where 0% means no effect; nearly all actives have a fitted effect of over 60% in size
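After overnight (16 hr) compound treatment at 37 °C, ELG1-luciferase HEK293T cells were lysed with ONE-Glo; luminescence quantified 30 min later at room temperature.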
The depositor's hits bear a star; u = inconclusive; x = no result shown; [ ] = remark or other dose. Most compounds without a hit are left out; they make up all but 9.4% or so of the library. The call rests on the fitted dose curve; in most records, active means well fitted curve in the direction sought with a large enough effect; inconclusive means small, poorly fitted or top-dose-only effect, or another doubt; inactive means no such curve, though single readings can be large; an effect the other way counts as inactive or inconclusive. Potency means the concentration at half of the fitted maximal effect.

SMILES | SMN2 splice up | Rab9 promoter act | NPC1 promoter act | FLuc counter | ELG1 repair inh | ELG1 genotoxic
Cc1ccc(Cl)cc1N1CCN(C(=O)CCCCCn2c(=O)[nH]c3ccccc3c2=O)CC1 | x | x | x | -3% | x | x
NC(=O)c1c(NC(=O)c2ccc([N+](=O)[O-])o2)sc2c1CCCC2 | x | 11% | 15% | -15% | -7% | 1%
CC(=O)c1cccc(NC(=S)NC(=O)c2cccc(Cl)c2)c1 | u | 3.5µM* | u | 21µM* | u | u
OCCNc1nc(Nc2cccc(O)c2)nc2ccccc12 | x | 0% | 1% | u | u | -6%
CCOC(=O)c1c(C)[nH]c(C(=O)CN2C(=O)NC(C)(c3ccc4ccccc4c3)C2=O)c1C (centres undefined) | 11% | -8% | 0% | 1% | 16µM* | -7%
O=C(NCc1ccco1)c1cnc2sccn2c1=O | 2% | -5% | 2% | -2% | 14% | -1%
C(=N/Nc1nc(-c2ccccc2)cc(-c2ccccc2)n1)/c1cccnc1 | 2.5µM* | 26% | 18% | 2.7µM* | u | 1%
CCc1nnc(NC(=O)CSc2nccn2-c2cccc(C)c2C)s1 | -74% | -8% | -10% | 6% | 9.2µM* | -8%
O=C(/C=C/c1ccc(Cl)cc1)Nc1cc(S(=O)(=O)N2CCOCC2)ccc1N1CCOCC1 | x | x | x | x | 26µM* | 1%
C/C(=N\NC(=O)c1ccco1)c1cc(Cl)sc1Cl | x | u | 4% | u | u | u
C=CCn1c(COc2ccc3c(c2)CCCC3)nnc1SCC(=O)Nc1cccc(SC)c1 | 8% | 8% | 11% | 13µM* | 2% | -8%
Cn1nnnc1Sc1ncnc2scc(-c3ccc([N+](=O)[O-])cc3)c12 | x | -26% | -11% | 0% | 7.3µM* | -8%
CCc1ccc(C(=O)C(C)OC(=O)c2nn(C)c(=O)c3ccccc23)cc1 (centres undefined) | x | 1% | 0% | -2% | -17% | 29%
Cc1cc(C(=O)NCCc2ccccc2)ccc1[N+](=O)[O-] | 11µM* | 4µM* | 2.2µM* | 13µM* | u | u
COc1ccccc1CNC(=O)Cn1c(=O)oc2cc(S(=O)(=O)N3CCC(C)CC3)ccc21 | -63% | x | x | -16% | x | x
CCCOC(=O)CSc1ncnc2sc3c(c12)CCC(C)C3 (centres undefined) | -1% | x | x | 8.5µM* | x | x
COc1cc(Cl)c(C)cc1NC(=O)CNC(=O)Cn1ccc2ccccc2c1=O | -7% | x | x | 0% | x | x
Cc1ccc(/C=C/C(=O)N2CCCN(C(=O)/C=C/c3ccc(C)cc3)CC2)cc1 | u | 20% | 15% | 11µM* | 20% | 14%
Cc1ccc(NC(=O)CN(C)CC(=O)Nc2sc3c(c2C(N)=O)CCC3)cc1 | x | 0% | 1% | -3% | u | -6%
CC(C)(CO)C(O)C(=O)NCCCO (centres undefined) | x | 0% | 5% | 0% | 15% | -7%
CCOc1cc(C(=O)Nc2cc3c(cc2N2CCCC2)n(C)c(=O)c(=O)n3C)cc(OCC)c1OCC | 1% | x | x | -19% | x | x
CC(C)C(=O)Nc1ccc(NC(=O)c2ccccn2)cn1 | x | 0.56µM* | 0.71µM* | 6.7µM* | u | u
O=C(COCc1cc(-c2ccc3c(c2)OCO3)on1)N1CCCCC1 | x | u | u | 19µM* | u | u
COc1ccc(OC)cc1 | 9% | x | x | x | 3% | 1%
COc1ccc(N=C2C(=Nc3ccc(OC)cc3)N(c3ccccc3)C(=S)N2C(=O)c2ccc(Cl)cc2)cc1 | 25µM* | 17% | 2% | u | u | u
O=C(Nc1ccncc1)c1ccc2ccccc2c1 | x | 3.5µM* | u | 17µM* | u | 15%
CNC(=S)N(Cc1cccs1)Cc1cc2cc(OC)ccc2[nH]c1=O | -22% | -4% | -5% | -2% | u | -2%
